Drawing on the supplement of paper PMC10981050, this text covers cell viability for 25 compounds.

Each structure is given as a SMILES string. Structures can show the parent of a compound that is named as a salt.

The cell viability is a read-out of living cells in per cent, often relative to untreated cells.

This test concerns MOLM14. Put plainly: cell viability relative to vehicle control; higher = less cytotoxic. To be noted: 10 µM; SRSF2 genotype: SRSF2 P95H/wt. The procedure, abridged:
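Screening covered the Selleck bioactive, kinase and epigenetic probe libraries, less identity-inconsistent compounds, on CRISPR-edited mutant clones and isogenic wild-type clones of four leukaemia lines. Cells, at 2000 per well in 50 µL medium, received a single 10 µM acoustically dispensed dose. After 48 h the supernatant was removed and CellTiter-Glo luminescence was read. Viability was analysed in Genedata Screener as percent of the on-plate vehicle control.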
On to `C#Cc1cccc(Nc2ncnc3cc(OCCOC)c(OCCO)cc23)c1` [OSI-420 (Desmethyl Erlotinib)], for which the cell viability came to 32.1%. For `O=C(O)Cc1ccccc1Nc1c(Cl)cccc1Cl` [Diclofenac Sodium] the value was 108%; for `CC[C@H](C)C(=O)O[C@H]1C[C@@H](C)C=C2C=C[C@H](C)[C@H](CC[C@@H]3C[C@@H](O)CC(=O)O3)[C@H]21` [Lovastatin (Mevacor)], 82.9%.

Consider `Clc1ccc2c(c1)CCc1cccnc1C2=C1CCNCC1` [Desloratadine], for which the cell viability is 88.8%. To `CNCCCC12CCC(c3ccccc31)c1ccccc12` [Maprotiline hydrochloride] belongs 64.4%; to `NC(=O)OCC(COC(N)=O)c1ccccc1` [Felbamate], 93.4%. For `CCN(CC)CCOCCOC(=O)C1(c2ccccc2)CCCC1` [Pentoxyverine Citrate] the value was 96.4%.

As for `Cn1cc(C2=C(c3ccc(Cl)cc3Cl)C(=O)NC2=O)c2ccccc21`, the cell viability is 103%.

In the case of `Clc1ccc(C(Cn2ccnc2)OCc2ccc(Sc3ccccc3)cc2)c(Cl)c1` (stereo not given) [Fenticonazole nitrate], the cell viability was found to be 70.6%.

In the case of `CC1(C)CCC(CN2CCN(c3ccc(C(=O)NS(=O)(=O)c4ccc(NCC5CCOCC5)c([N+](=O)[O-])c4)c(Oc4cnc5[nH]ccc5c4)c3)CC2)=C(c2ccc(Cl)cc2)C1` [Venetoclax (ABT-199, GDC-0199)], the cell viability was determined as 1.63%. For `C[N+]1(C)CCCC1C(=O)[O-]` (stereo not given) [Stachydrine] the value was 99.6%; for `CC1(C)[C@@H](O[C@H]2O[C@H](C(=O)O)[C@@H](O)[C@H](O)[C@H]2O[C@@H]2O[C@H](C(=O)O)[C@@H](O)[C@H](O)[C@H]2O)CC[C@]2(C)[C@H]3C(=O)C=C4[C@@H]5C[C@@](C)(C(=O)O)CC[C@]5(C)CC[C@@]4(C)[C@]3(C)CC[C@@H]12` [Dipotassium glycyrrhizinate], 103%. Consider `C[C@H](NC(=O)CCc1nc2ccccc2c(=O)[nH]1)c1ccccc1`, for which the cell viability came out at 105%.

`N#CC(=Cc1cn(-c2ccccc2)c2ccccc12)C(=O)O`: the cell viability was 89.2%. Turning to `COc1cc2nc(N3CCN(C(=O)C4CCCO4)CC3)nc(N)c2cc1OC` (stereo not given) [Terazosin HCl], the cell viability is 101%. To `C[C@@H]1CC(=O)NN=C1c1ccc(NN=C(C#N)C#N)cc1` [Levosimendan] belongs 94.7%. To `Cn1c(-c2ccccc2C(F)(F)F)nnc1C12CCC(c3noc(C4CC(F)(F)C4)n3)(CC1)CC2` belongs 79.8%; to `CCCCCCCCCCCCCCCC(=O)OCC(O)C1OC(=O)C(O)=C1O` [L-Ascorbyl 6-palmitate], 106%.

Regarding `OC[C@H]1O[C@@H](Oc2ccc(O)cc2)[C@H](O)[C@@H](O)[C@@H]1O` [Arbutin (Uva, p-Arbutin)], the cell viability worked out at 103%. As to `CC[C@H](C)C(=O)O[C@H]1C[C@H](O)C=C2C=C[C@H](C)[C@H](CC[C@@H](O)C[C@@H](O)CC(=O)O)[C@H]21` [Pravastatin sodium], the cell viability worked out at 104%. For `C[C@H]1CNC(=O)c2cnn3ccc(nc23)N[C@H](C)c2cc(F)ccc2O1` the value was 9.21%. To `COc1cc2c(cc1OC(C)C)[C@H](c1ccc(Cl)cc1)N(c1ccc(N(C)C[C@H]3CC[C@H](N4CCN(C)C(=O)C4)CC3)cc1)C(=O)C2` belongs 0.15%; to `CSCC[C@H](NC(=O)[C@H](CC(C)C)NC(=O)[C@H](Cc1c[nH]c2ccccc12)NC(=O)[C@H](CCC(N)=O)NC(=O)[C@@H](NC(=O)[C@H](Cc1ccccc1)NC(=O)[C@H](CC(=O)O)NC(=O)[C@H](CCC(N)=O)NC(=O)[C@H](C)NC(=O)[C@H](CCCNC(=N)N)NC(=O)[C@H](CCCNC(=N)N)NC(=O)[C@H](CO)NC(=O)[C@H](CC(=O)O)NC(=O)[C@H](CC(C)C)NC(=O)[C@H](Cc1ccc(O)cc1)NC(=O)[C@H](CCCCN)NC(=O)[C@H](CO)NC(=O)[C@H](Cc1ccc(O)cc1)NC(=O)[C@H](CC(=O)O)NC(=O)[C@H](CO)NC(=O)[C@@H](NC(=O)[C@H](Cc1ccccc1)NC(=O)[C@@H](NC(=O)CNC(=O)[C@H](CCC(N)=O)NC(=O)[C@H](CO)NC(=O)[C@@H](N)Cc1cnc[nH]1)[C@@H](C)O)[C@@H](C)O)C(C)C)C(=O)N[C@@H](CC(N)=O)C(=O)N[C@H](C(=O)O)[C@@H](C)O` [Glucagon HCl], 102%; to `CC(=O)O[C@]1(C)CC[C@@]23C[C@H]1C(C)(C)[C@@H]2CC[C@H]3C` [Cedryl acetate], 101%. For `OC(CN1CCN(c2cccc(Cl)c2)CC1)C(c1ccccc1)c1ccccc1` (stereo not given) the value was 86.9%.
